Reference: PubChem BioAssay AID2187 (The Scripps Research Institute Molecular Screening Center, 2009)
The whole screen tested about 1,300 compounds, of which about 1,200 (92%) were called active.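 The calls were made as follows: active = inhibition of the VIM-2 beta-lactamase enzyme above about 11% from the earlier first-round screen (limit read from the data); inactive = the rest.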 So high a share suggests a set chosen from earlier hits. The list is a sample of the results.

tested on: VIM-2 metallo-beta-lactamase (Pseudomonas aeruginosa); assay: VIM-2 metallo-beta-lactamase inhibitors, confirmation, biochemical, epi-absorbance, hits shared with IMP-1 screen (AID 2187); details: purified VIM-2, nitrocefin hydrolysis, at 5.6 µM, active compounds read high;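 also: 0% = VIM-2 with DMSO and 100% = buffer wells without enzyme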

Structure (SMILES) | inhibition
Cc1cc(=O)oc2c(C)c(OCC(=O)N3CCN(Cc4ccc5c(c4)OCO5)CC3)ccc12 | 58.3% (active)
Cc1cc(OCc2cc(C(=O)O)oc2C)c2c3c(c(=O)oc2c1)CCCC3 | 73.5% (active)
